Experimental data from publication PMC4336329 (PLoS ONE, 2015).
The whole screen tested about 310,000 compounds, of which about 14,000 (4.5%) showed an effect of 50% or more. The effect is printed as a negative number. The sample holds strong results, similar compounds and a random draw of the others, so the mix is not that of the screen.

Target: human ether-à-go-go-related gene (hERG) potassium channel (human, UniProt Q12809)
Assay: primary screen, population patch clamp on CHO cells stably expressing hERG; higher = less effect of the substance
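Also: peak tail current of the secondary pulse compared with the same well before compound.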

Sequence of human ether-à-go-go-related gene (hERG) potassium channel (Q12809 whole entry, looked up): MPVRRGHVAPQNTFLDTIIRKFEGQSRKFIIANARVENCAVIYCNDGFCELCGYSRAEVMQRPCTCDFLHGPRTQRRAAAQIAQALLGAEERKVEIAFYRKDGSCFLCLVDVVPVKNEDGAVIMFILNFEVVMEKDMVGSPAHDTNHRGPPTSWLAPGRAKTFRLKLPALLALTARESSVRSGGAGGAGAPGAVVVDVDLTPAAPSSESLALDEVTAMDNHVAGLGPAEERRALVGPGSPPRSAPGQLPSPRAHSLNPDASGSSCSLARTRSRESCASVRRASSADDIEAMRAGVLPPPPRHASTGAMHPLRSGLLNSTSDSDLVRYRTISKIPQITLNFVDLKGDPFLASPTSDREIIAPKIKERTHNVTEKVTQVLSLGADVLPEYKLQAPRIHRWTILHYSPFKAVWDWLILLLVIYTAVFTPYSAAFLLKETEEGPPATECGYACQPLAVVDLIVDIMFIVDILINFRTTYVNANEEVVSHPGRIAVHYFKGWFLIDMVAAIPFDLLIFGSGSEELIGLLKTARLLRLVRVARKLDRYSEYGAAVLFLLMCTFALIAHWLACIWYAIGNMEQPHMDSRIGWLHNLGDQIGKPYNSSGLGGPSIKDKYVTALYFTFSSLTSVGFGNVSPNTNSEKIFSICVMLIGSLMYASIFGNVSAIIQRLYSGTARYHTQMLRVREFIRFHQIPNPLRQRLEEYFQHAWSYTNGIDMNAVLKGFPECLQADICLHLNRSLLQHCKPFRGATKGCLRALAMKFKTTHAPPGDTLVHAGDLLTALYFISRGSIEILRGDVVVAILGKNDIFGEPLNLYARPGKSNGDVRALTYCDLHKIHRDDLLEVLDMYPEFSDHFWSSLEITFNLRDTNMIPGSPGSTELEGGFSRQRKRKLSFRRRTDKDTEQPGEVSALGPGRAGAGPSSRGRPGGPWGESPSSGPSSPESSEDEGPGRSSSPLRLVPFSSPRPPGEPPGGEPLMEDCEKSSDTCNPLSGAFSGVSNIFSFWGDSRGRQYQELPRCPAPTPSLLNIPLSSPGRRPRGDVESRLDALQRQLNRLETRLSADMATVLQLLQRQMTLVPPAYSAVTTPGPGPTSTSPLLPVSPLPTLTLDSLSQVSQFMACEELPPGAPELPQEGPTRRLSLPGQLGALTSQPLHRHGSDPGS

Point of comparison: C=CCn1c(NCc2ccccc2)nc2ccccc21, “hERG current change (%, negative = inhibition) at 10uM” value -26.4%. Against it:
- COc1ccc(Br)cc1/C=N/Nc1ccccn1 — higher, 14.8%
- O=C(Nc1cccc(S(=O)(=O)NC2=NCCC2)c1)c1ccc(=O)[nH]c1 — higher, 10.7%
- COc1cc(-c2nnc3sc(C4CCCCC4)nn23)cc(OC)c1OC — lower, -43.7%
- COc1cccc(-c2nnc3sc(C4CCCCC4)nn23)c1 — lower, -45.2%
- COc1ccc(-c2nnc3sc(C4CCCCC4)nn23)cc1OC — lower, -51.1%
- CC(C)c1cc(C(=O)N2CCCC(CCC(=O)N3CCN(c4ccccn4)CC3)C2)no1 (stereo not shown) — lower, -36.8%
- CN(C)CCCNC(=O)/C(=C\c1ccc(-c2ccc(Br)cc2)o1)NC(=O)c1ccccc1 — lower, -75.1%
- Cc1ccc(C(=O)N/C(=C/c2ccc(-c3ccc(Br)cc3)o2)C(=O)NC2CCS(=O)(=O)C2)cc1 (stereo not shown) — higher, -6.35%
- Cc1ccc(C(=O)N/C(=C\c2ccc(-c3ccc(Cl)cc3)o2)C(=O)NCCCN(C)C)cc1 — lower, -85%
- Cc1ccc(C(=O)N/C(=C\c2ccc(-c3ccc(Br)cc3)o2)C(=O)NC2CCS(=O)(=O)C2)cc1 (stereo not shown) — higher, -5.68%
- Cc1ccc(C(=O)N/C(=C\c2ccc(Cl)cc2)C(=O)NCC2CCCO2)cc1 (stereo not shown) — lower, -49%
- CN(C)CCCNC(=O)c1ccc(-c2ccccc2)cc1 — lower, -36.7%
- Cc1ccc(C(=O)N/C(=C/c2ccc(Cl)cc2)C(=O)NCC2CCCO2)cc1 (stereo not shown) — lower, -48.7%
- Cc1ccc(C(=O)N/C(=C\c2ccc(-c3ccc(Br)cc3)o2)C(=O)NCCCN(C)C)cc1 — lower, -80.3%
- O=C(NCCO)/C(=C\c1ccc([N+](=O)[O-])o1)NC(=O)c1ccccc1 — higher, 1.55%
- O=C(N1CCOCC1)N(Cc1ccco1)CC1CCCO1 (stereo not shown) — lower, -48.5%
- COc1ccccc1NC(=O)c1ccc2nc(C)c(C)nc2c1 — higher, -16.1%
- O=C(c1ccccc1)n1ccn(-c2ccccc2)c1=S — higher, -14.9%
- Cn1c(=NC(=O)CS(=O)(=O)c2ccccc2)sc2cc([N+](=O)[O-])ccc21 — lower, -36.5%
- CCCc1cc(=O)oc2cc(C)cc(OC(C)C(=O)NCC(O)c3ccccc3)c12 (stereo not shown) — higher, 7.42%
- CCN(CC)S(=O)(=O)c1ccc(C(=O)NCC2(N3CCOCC3)CCCCC2)cc1 — lower, -67.3%
- CN(C)S(=O)(=O)c1ccc(C(=O)NCC2(N3CCCCC3)CCCCC2)cc1 — higher, -1.46%
- Cc1ccccc1C(=O)NCC(=O)NCC1(N2CCOCC2)CCCCC1 — higher, -25.7%
- O=C(CNC(=O)c1ccc(OC(F)F)cc1)NCC1(N2CCOCC2)CCCCC1 — lower, -68.5%
- NC(=O)COc1ccc(C(=O)NCC2(N3CCOCC3)CCCCC2)cc1 — higher, 6.98%
- CN(C)S(=O)(=O)c1ccc(C(=O)NCC2(N3CCOCC3)CCCCC2)cc1 — higher, -9.69%
- CCC(C)NC(=O)CS(=O)Cc1nc(-c2cccc(OC)c2)oc1C (stereo not shown) — higher, 2.84%
- CCOc1cc(C2NC(=O)NC(C)=C2C(C)=O)cc(Cl)c1OCC(=O)O (stereo not shown) — higher, 5.35%
- CCc1ccc(OCC(=O)Nc2ccc(S(=O)(=O)Nc3cc(C)on3)cc2)c(Br)c1 — higher, -19.7%
- Brc1cccc(CNc2nc3ccccc3n2CCN2CCOCC2)c1 — lower, -76.3%
- Cn1c(NCc2cccc(Br)c2)nc2ccccc21 — higher, -22.2%
- Brc1cccc(CNc2nc3ccccc3n2CCN2CCCCC2)c1 — lower, -67.8%
- Cl.OCCNc1nc2ccccc2n1CCN1CCCCC1 — lower, -30.4%
- Brc1ccc(CNc2nc3ccccc3n2CCN2CCCCC2)cc1 — lower, -62.7%
- Nc1nc2ccccc2n1CCN1CCCC1 — higher, 6.04%
- Cc1nc2ccccc2n1CCN1CCOCC1.Cl — higher, 23.3%
- Cc1ccc(OCCn2cnc3cc([N+](=O)[O-])ccc3c2=O)cc1 — higher, -8.19%
- COc1ccc(S(=O)(=O)NNC(=O)c2sccc2-n2cccc2)cc1 — higher, 2%
- COC(=O)c1ccc(NC(=O)C2CCCN2S(=O)(=O)c2ccc(OC)cc2)cc1 (stereo not shown) — higher, -16.8%
- COc1cc(C(=O)Nc2ccc(C(=O)c3cccs3)cc2)cc(OC)c1OC — higher, -10.1%
- Cc1cc(F)ccc1NC(=S)NC1CCCC1 — higher, 17.9%
- COC(=O)c1[nH]c2cc(OC)ccc2c1NC(=O)CCN1CCCCC1 — higher, -20.5%
